Screening data: PubChem, Broad Institute
Rtt109 HAT inh: inhibitors of Candida albicans Rtt109/Vps75 histone acetyltransferase; purified Rtt109/Vps75, ThioGlo CoA-SH fluorescence, 4 h; Q5AAJ8; 330,000 tested, 0.16% active; AID 540336; inhibition, % at 34.9 µM;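 active = inhibition of at least 50% in every replicate; inconclusive = best replicate reaches 50% inhibition but some replicates fall short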
ERp5 inh: ERp5 (human) disulfide isomerase inhibition; Q15084; ERp5 insulin aggregation, absorbance 650 nm, 90 min; inhibition, % at 9.99 µM; 350,000 tested, 0.05% active; AID 651711;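 active = mean replicate inhibition above about 25%, with every replicate also reaching it, limit read from the data, passing the limit was not always enough; inconclusive = only one of those two criteria met; inactive = neither criterion met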
DENV2 CPE rescue: inhibitors of DENV2 cytopathic effect | DENV2-infected cells, cytopathic effect rescue, plate reader | CPE inhibition, % at 9.99 µM | 350,000 tested, 1.7% active; in the data active = CPE inhibition above about 20%, passing the limit was not always enough; inconclusive = no clear call, values can overlap the other calls; tested in BHK-21 cells
SIRT5 block: blocks human SIRT5 desuccinylation of peptide | Q9NXA8 | Purified SirT5, succinyl-peptide AMC, trypsin-coupled fluorescence | inhibition, % at 15 µM | 330,000 tested, 1.1% active | AID 652115; in the data active = inhibition above about 15%; inconclusive = no clear call, values can overlap the other calls
PDI turbidity: PDI (human) enzyme inhibition. P07237. PDI insulin aggregation turbidity, A650, 90 min. inhibition, % at 10 µM. 350,000 tested, 0.052% active. AID 588391;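 active = mean inhibition across replicates of 30% or more, whatever share of single replicates reach that level; inconclusive = mean inhibition below 30% while every single replicate reaches 30%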
Target sequence (P07237 whole entry, looked up): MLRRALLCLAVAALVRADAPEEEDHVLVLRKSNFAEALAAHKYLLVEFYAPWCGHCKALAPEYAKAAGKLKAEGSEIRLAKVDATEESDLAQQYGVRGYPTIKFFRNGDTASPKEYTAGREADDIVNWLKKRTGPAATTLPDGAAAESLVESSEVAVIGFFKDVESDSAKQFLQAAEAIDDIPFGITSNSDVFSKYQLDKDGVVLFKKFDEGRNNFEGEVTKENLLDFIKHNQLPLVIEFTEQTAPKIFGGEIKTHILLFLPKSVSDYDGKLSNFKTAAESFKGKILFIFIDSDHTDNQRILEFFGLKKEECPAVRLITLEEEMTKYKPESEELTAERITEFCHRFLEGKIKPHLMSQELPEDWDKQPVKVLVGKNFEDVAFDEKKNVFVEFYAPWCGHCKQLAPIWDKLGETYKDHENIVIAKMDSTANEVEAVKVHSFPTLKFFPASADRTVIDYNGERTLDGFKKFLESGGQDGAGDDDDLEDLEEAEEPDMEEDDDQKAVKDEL
Large screens that a line does not name were inactive. In the library only some 2.3% were active in any assay of this set; here they are far more common.

CCOC(=O)N1CCC(NC(=O)c2cccc3c2C(=O)N(CCOC)C3)CC1	DENV2 CPE rescue 62 (no result: PDI turbidity)
NC(=O)C1CCN(c2nc(-c3ccccc3Br)cs2)CC1	DENV2 CPE rescue 80.4 (no result: Rtt109 HAT inh, SIRT5 block, PDI turbidity)
CN1c2ccc(C#Cc3cccnc3)cc2[C@H]2[C@H](CCN2C(=O)Nc2cc(F)ccc2F)[C@@H]1CO	none (no result: Rtt109 HAT inh, PDI turbidity)
COc1ccc2cc3cc(C(=O)NCCC(C)C)oc3nc2c1	none
O=C(NCCCN1CCOCC1)C1CCC(=O)N1CCc1ccccc1 (configuration not stated)	DENV2 CPE rescue 29
C[C@H](CO)N1C[C@H](C)[C@H](CN(C)C)Oc2ccc(NS(=O)(=O)c3ccc(F)cc3)cc2C1=O	DENV2 CPE rescue 29 (no result: Rtt109 HAT inh, PDI turbidity)
CC(Sc1nnnn1-c1ccc(O)cc1)C(=O)NC1CCCCC1C (configuration not stated)	DENV2 CPE rescue 34
CCOc1cc(/C=N/N2CCN(Cc3ccccc3)CC2)ccc1O	none
O=C(NC(=S)N1CCN(c2ccc(F)cc2)CC1)c1cccs1	none
Cc1ccc([C@H]2N[C@]3(CCCN(Cc4ccco4)C3=O)[C@H]3C(=O)N(C)C(=O)[C@@H]23)cc1	DENV2 CPE rescue 60 (no result: Rtt109 HAT inh)
CN(c1ccccc1)c1ccc(/C=C(/CCC(=O)O)c2nc3ccccc3s2)cc1[N+](=O)[O-]	SIRT5 block 18
O=C(NCc1ccccc1)c1cc(-c2ccncc2)nc2ccc(S(=O)(=O)N3CCOCC3)cc12	none
Cc1cc(C)c2c(=O)n(CC(=O)N3CCC(N4CCCCC4)CC3)sc2n1	Rtt109 HAT inh inconclusive (no result: PDI turbidity)
Cc1cc2oc(=O)cc(Cn3ccnc3)c2cc1O	none (no result: ERp5 inh, DENV2 CPE rescue, SIRT5 block)
O=C(NCc1ccc(F)cc1)c1cc(-c2ccccn2)nc2ccc(S(=O)(=O)N3CCOCC3)cc12	DENV2 CPE rescue 31 (no result: Rtt109 HAT inh, SIRT5 block)
O=C(C[C@@H]1C[C@H]2c3cc(NC(=O)NC4CCCC4)ccc3O[C@H]2[C@H](CO)O1)NCc1ccc(Oc2ccccc2)cc1	none (no result: Rtt109 HAT inh, PDI turbidity)
O=C(Cc1ccccc1)N1C[C@@H]2[C@H](c3ccccc31)[C@H](CO)N2C(=O)C1CCCC1	none (no result: Rtt109 HAT inh, DENV2 CPE rescue, PDI turbidity)
CN1CCN(C(=O)C[C@H]2CC[C@H]3[C@@H](COC[C@@H](O)CN3S(=O)(=O)c3cccc(Cl)c3)O2)CC1	DENV2 CPE rescue 76 (no result: Rtt109 HAT inh, PDI turbidity)
O=C(C[C@H]1CC[C@H]2[C@@H](COC[C@H](O)CN2S(=O)(=O)c2cccc(Cl)c2)O1)Nc1ccc(-c2ccccc2)cc1	none (no result: Rtt109 HAT inh, PDI turbidity)
CSc1ccc(/C=C2\C(=N)N3N=C(CC(=O)N4CCOCC4)SC3=NC2=O)cc1	none
O=C(Nc1ccccc1)C1CC(=O)N(Cc2ccccc2)C1 (configuration not stated)	none
C[C@H]1CN([C@@H](C)CO)C(=O)c2c(c3ccccc3n2C)-c2ccccc2CO[C@H]1CN(C)Cc1ccc2c(c1)OCCN2C	none (no result: Rtt109 HAT inh, PDI turbidity)
CCCNC(=O)C(Cc1ccc(F)cc1)NC(=O)c1ccc(C#N)cc1 (configuration not stated)	none (no result: SIRT5 block)
CCOC(=O)c1c(C)oc2c(CC(=O)c3ccccc3)c(Cl)c(O)c(O)c12	Rtt109 HAT inh 58 (no result: ERp5 inh, DENV2 CPE rescue, SIRT5 block)
C[C@H]1CN([C@@H](C)CO)C(=O)Cc2cc(NC(=O)Nc3ccc(F)cc3)ccc2O[C@@H]1CN(C)S(=O)(=O)c1ccccc1	none (no result: Rtt109 HAT inh, PDI turbidity)
COc1ccc(C2C(C(=O)Nc3ccc(F)cc3)=C(C)Nc3nc(CCCO)nn32)cc1 (configuration not stated)	DENV2 CPE rescue 29 (no result: SIRT5 block, PDI turbidity)
O=c1[nH]c(CCl)nc2cc(-c3ccc(F)cc3)sc12	DENV2 CPE rescue inconclusive, PDI turbidity 43
O=C(CC(F)(F)F)N1C[C@@H]2[C@H](c3ccccc31)[C@@H](CO)N2C(=O)CN1CCOCC1	DENV2 CPE rescue 53 (no result: Rtt109 HAT inh, PDI turbidity)
COC(=O)c1ccc(N2C(c3cc(OC)cc(OC)c3)=Cc3ccc(OC)cc3C2CC(=O)c2ccco2)cc1 (configuration not stated)	DENV2 CPE rescue 31 (no result: Rtt109 HAT inh, PDI turbidity)
O=C(Nc1ccccc1Cl)c1cc(C2CCCCN2C(=O)OCCF)on1 (configuration not stated)	none (no result: Rtt109 HAT inh, SIRT5 block)
CCC(=O)Nc1ccc2c(c1)OC[C@@H](C)N(C(=O)NC(C)C)C[C@H](C)[C@H](OC)CN(C)C2=O	none (no result: Rtt109 HAT inh, PDI turbidity)
C[C@@H]1CCCCO[C@H](CN(C)C(=O)C2CCCCC2)[C@@H](C)CN([C@@H](C)CO)C(=O)c2cc(NC(=O)c3ccccc3)ccc2O1	none (no result: Rtt109 HAT inh, PDI turbidity)
C[C@H](CO)N1C[C@H](C)[C@@H](CN(C)Cc2ccccc2C(F)(F)F)OCc2ccccc2-c2c(n(C)c3ccccc23)C1=O	none (no result: Rtt109 HAT inh, ERp5 inh, PDI turbidity)
COC(=O)c1ccc(N2C(=O)CC(SCC(=O)Nc3ccc(OC)cc3)C2=O)cc1 (configuration not stated)	Rtt109 HAT inh 94
CC(=O)N1[C@H](CO)[C@@H](c2ccc(-c3cccc(F)c3)cc2)[C@H]1CNC(=O)C1CC1	DENV2 CPE rescue 124 (no result: Rtt109 HAT inh, ERp5 inh, SIRT5 block, PDI turbidity)
Cc1ccc(S(=O)(=O)Nc2ccc3c(c2)C(=O)N([C@@H](C)CO)C[C@H](C)[C@H](CN(C)S(C)(=O)=O)OCCCC[C@@H](C)O3)cc1	none (no result: Rtt109 HAT inh, PDI turbidity)
Cc1noc(C)c1S(=O)(=O)N(C)C[C@H]1Oc2ccc(NC(=O)Nc3ccc4c(c3)OCO4)cc2CC(=O)N([C@H](C)CO)C[C@@H]1C	none (no result: Rtt109 HAT inh, PDI turbidity)
Cc1cc(OCc2cc(C(=O)NC(C)c3c(C)nn(C)c3C)no2)cc(C)c1Cl (configuration not stated)	SIRT5 block 18
COc1ccc(CN(C)C[C@H]2OCCCC[C@@H](C)Oc3ccc(NC(=O)Nc4cccc5ccccc45)cc3C(=O)N([C@@H](C)CO)C[C@@H]2C)cc1	none (no result: Rtt109 HAT inh, PDI turbidity)
Cc1ccc(CN2CCC[C@]3(N[C@H](c4ccc(C)cc4)[C@@H]4C(=O)N(C)C(=O)[C@@H]43)C2=O)cc1	DENV2 CPE rescue inconclusive (no result: Rtt109 HAT inh)
COc1ccc(N2CCN(C(=O)[C@H](C)NC(=O)c3ccccc3Cl)CC2)cc1	none
O=C(C1CCOCC1)N1CC(=O)N2[C@@H](CO)[C@H](c3ccc(C#CC4CCCC4)cc3)[C@@H]2C1	DENV2 CPE rescue 52 (no result: Rtt109 HAT inh, PDI turbidity)
C[C@@H]1CCCCO[C@H](CN(C)C(=O)Nc2ccc(C(F)(F)F)cc2)[C@@H](C)CN([C@H](C)CO)C(=O)c2cc(NS(=O)(=O)c3ccccc3)ccc2O1	DENV2 CPE rescue 37 (no result: Rtt109 HAT inh, PDI turbidity)
O=C(c1ccc2c(c1)OCO2)N1CC(=O)N2[C@H](C1)[C@@H](c1ccc(C#CCC3CCCC3)cc1)[C@@H]2CO	SIRT5 block 18 (no result: Rtt109 HAT inh, PDI turbidity)
CN(C)C(=O)c1ccc(-c2ccc([C@H]3[C@@H](C#N)N(C(=O)C4CCCC4)[C@H]3CO)cc2)cc1	DENV2 CPE rescue 21.5 (no result: Rtt109 HAT inh, PDI turbidity)
O=C(NCc1ccc(Cl)c(Cl)c1)c1cc(C2CCCCN2C(=O)OCCF)on1 (configuration not stated)	DENV2 CPE rescue 30 (no result: Rtt109 HAT inh)
CO[C@H]1CN(C)C(=O)c2ccc(NS(=O)(=O)c3cn(C)cn3)cc2OC[C@@H](C)N(CC2CC2)C[C@@H]1C	none (no result: Rtt109 HAT inh, PDI turbidity)
COCC(=O)Nc1ccc2c(c1)C(=O)N(C)C[C@H](OC)[C@@H](C)CN(Cc1ccccc1)[C@@H](C)CO2	DENV2 CPE rescue 26 (no result: Rtt109 HAT inh, PDI turbidity)
C[C@@H]1CN([C@H](C)CO)C(=O)c2cc(N(C)C)ccc2O[C@@H](C)CCCCO[C@H]1CN(C)C(=O)CCC(F)(F)F	none (no result: Rtt109 HAT inh, PDI turbidity)
O=C(Cc1ccccc1)N1C[C@@H]2[C@H](c3ccccc31)[C@@H](CO)N2C(=O)C1CCCCC1	DENV2 CPE rescue 24 (no result: Rtt109 HAT inh, PDI turbidity)
